# Values without a mark were called inactive. Active and inactive are the calls of the source. The call rests on the fitted dose curve; in most records, active means well fitted activation curve with a large enough effect in the repeat runs; inconclusive means weak or mixed curves; inactive means flat fitted curve, though single readings scatter.
# Experiment: A CellTox Green Cytotoxicity Assay to monitor cytotoxicity in HEK293 cells - 0 hour (AID 1224869); further: nearly all actives have a fitted effect of over 50% in size
# Conditions: CellTox Green fluorescence; series mostly up to 76.8 µM
# Excerpt: National Center for Advancing Translational Sciences [NCATS]
# NIH Chemical Genomics Center [NCGC]
# U.S. Environmental Protection Agency [EPA]
# National Institutes of Environmental Health Sciences [NIEHS]
# National Toxicology Program [NTP]
# Cell-based models are critical for drug discovery. Determining the natural cytotoxic effects resulting from test compounds is an essential research activity. A CellTox Green Cytotoxicity Assay to monitor cytotoxicity in real time of continues cell culture during 40 hours of the compound treatment was used to screen Tox21 10K library compounds in Hek293 cells. CellTox Green Cytotoxicity Assay is a nonlytic, homogeneous, biofluorescent method to measure cytotoxicity in cell culture after experimental manipulation. The assay system uses a proprietary asymmetric cyanine dye that is excluded from viable cells but preferentially stains the dead cell's DNA. […] Viable cells produce no appreciable increases in fluorescence. Therefore, the fluorescence signal produced by the binding interaction with dead cell DNA is proportional to cytotoxicity.
# The mixture of Hek293 cell suspension and reagents were dispensed at 600cells/6 ul/well in 1536-well tissue culture treated black solid bottom plates using a Multidrop dispenser. After the assay plates were incubated at a 37 C/5% CO2 incubator for 5 hours, 23 nL of compounds dissolved in DMSO, positive and negative controls was transferred to the assay plate by a pintool work station. The plates were incubated at 37 C for 40 hours. The fluorescence intensity were measured at 0h, 8h, 16h, 24h, 32h and 40h time points using ViewLux plate reader during compound treatment.
# On the % scale 0 is the no-effect control and ±100 the full control effect.
SMILES,outcome,cytotoxicity
C[C@H]1[C@H](NC(=O)/C(=N/OC(C)(C)C(=O)O)c2csc(N)n2)C(=O)N1S(=O)(=O)O (stereo in doubt),inactive,–
O=C(O)CCSCCC(=O)O,inactive,–
CN1[C@@H]2CC[C@H]1CC(OC(=O)C(O)c1ccccc1)C2 (stereo not given in full),inactive,–
NC(CCC(=O)O)C(=O)O (stereo not given),inactive,–
CCCCCCCCCCCCCCC(=O)O,inactive,–
CNC(=O)Nc1ccc(Cl)c(Cl)c1,inactive,–
CCCCN1C=CN(C)C1,–,-3.75% [at 15.8 µM]
C=C[Si](OC(C)=O)(OC(C)=O)OC(C)=O,inactive,–
O=C(CO)[C@@H](O)[C@H](O)[C@H](O)CO,inactive,–
CCCCCC(C)N (stereo not given),inactive,–
CCCCCCCCCCCCSC,inactive,–
CCCCCCC1CCC(=O)O1 (stereo not given),inactive,–
Cc1ccc(-c2ncc(Cl)cc2-c2ccc(S(C)(=O)=O)cc2)cn1,inactive,–
CC(=O)OCC(=O)[C@@]1(O)[C@H](C)C[C@H]2[C@@H]3CCC4=CC(=O)C=C[C@]4(C)[C@@]3(F)[C@@H](O)C[C@@]21C,inactive,–
NC(=O)NC1N=C([O][Al])NC1=O (stereo not given),inactive,–
Nc1ccccn1,inactive,–
N[C@H](C(=O)O)[C@@H](O)c1ccc(O)c(O)c1,inactive,–
O=[N+]([O-])c1ccc(/C=N\O)o1,inactive,–
CC(C)CCCO,inactive,–
COCCOC[C@H](CC1(C(=O)NC2CCC(C(=O)O)CC2)CCCC1)C(=O)Oc1ccc2c(c1)CCC2 (stereo not given in full),inactive,–

SMILES,outcome,cytotoxicity
CN(C)CCCN(C)CCCN(C)C,inactive,–
CC(=O)C1CCCCC1=O (stereo not given),inactive,–
CO[C@@]1(NC(=O)C(C(=O)O)c2ccc(O)cc2)C(=O)N2C(C(=O)O)=C(CSc3nnnn3C)CO[C@@H]21 (stereo not given in full),inactive,–
c1coc(CNc2ncnc3nc[nH]c23)c1,inactive,–
CN1CC(=O)N/C1=N/C(=O)Nc1cccc(Cl)c1,inactive,–
C=CCCCCCCCCC(=O)OCC,inactive,–
CC1OC1C1CCC2(C)OC2C1 (stereo not given),inactive,–
C[C@@H]1CCC[C@H](C)N1,inactive,–
NC(=O)N1c2ccccc2CC(=O)c2ccccc21,inactive,–
CCCO[Si](OCCC)(OCCC)OCCC,inactive,–
CC(C)NNC(=O)c1ccncc1,inactive,–
CCNS(=O)(=O)c1ccc(C)cc1,inactive,–
Nc1ccn([C@@H]2O[C@H](CO)[C@@H](O)C2O)c(=O)n1 (stereo not given in full),inactive,–
CCO[Si](OCC)(OCC)c1ccccc1,inactive,–
CC(C)=CCC/C(C)=C/C#N,inactive,–
CN(C)CCN(C)CCN(C)C,inactive,–
NCCCC[C@H](N[C@@H](CCc1ccccc1)C(=O)O)C(=O)N1CCC[C@H]1C(=O)O,inactive,–
CCN1CCOCC1,inactive,–
NCCCC(N)(C(=O)O)C(F)F (stereo not given),inactive,–
CCC1C(=O)OCC1Cc1cncn1C (stereo not given),inactive,–

# Source: PubChem BioAssay (Tox21)
